# Laboratory results published in PubChem BioAssay (NCI).
# This is part of a sample that, as a whole, favours compounds with a hit. Of some 83,000 tested, about 20% had one in any assay.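 Cells were grown in 96-well plates and exposed to the test compound at a single concentration for 48 hours; results are reported as percent growth, with values below 10 considered active.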 Unmarked numbers belong to inactive results. Activity calls are given as the source filed them.
# How the values were obtained:
# Test in all cases: NCI-60 one-dose screen, 48 h (100 = growth as untreated, 0 = no growth, -100 = all killed)
# Settings in all cases: 10 µM unless noted
# HT29 colon = system: HT29 colon
# SNB-75 CNS = system: SNB-75 CNS
# SNB-19 CNS = system: SNB-19 CNS
# U251 CNS = system: U251 CNS
# PC-3 prostate = system: PC-3 prostate
# SK-MEL-5 melanoma = system: SK-MEL-5 melanoma
# UACC-62 melanoma = system: UACC-62 melanoma
# LOX IMVI melanoma = system: LOX IMVI melanoma
# SK-MEL-28 melanoma = system: SK-MEL-28 melanoma
# SK-MEL-2 melanoma = system: SK-MEL-2 melanoma
SMILES,growth (HT29 colon),growth (SNB-75 CNS),growth (SNB-19 CNS),growth (U251 CNS),growth (PC-3 prostate),growth (SK-MEL-5 melanoma),growth (UACC-62 melanoma),growth (LOX IMVI melanoma),growth (SK-MEL-28 melanoma),growth (SK-MEL-2 melanoma)
COc1cccc(-c2nn(-c3ccccc3)cc2-c2ccnc(N3CCN(C(=O)c4ccccc4)CC3)c2)c1,87.2%,65.9%,85.5%,78.4%,46.6%,49.8%,62.4%,87.5%,84.2%,89%
CN(C)CCCNc1c2ccc(Cl)cc2nc2c1oc1ccccc12,-22.2% (active),29.9%,16.5%,18.8%,13.7%,-98.1% (active),13.4%,-83.4% (active),16.4%,21.3%
N/C(=N\c1nc2c(Cl)cc(Cl)cc2s1)C(Cl)(Cl)Cl,8.65% (active),7.23% (active),46.8%,21%,37.5%,87%,40.3%,1.92% (active),54.9%,80.5%
OC1CCN(CCCOc2c3ccc(Cl)cc3nc3c2oc2ccccc23)CC1,-44.3% (active),-19.1% (active),6.3% (active),-43.3% (active),-4.93% (active),-97.8% (active),-69.7% (active),-85.8% (active),-78.6% (active),-86.3% (active)
CS(=O)(=O)c1ccc(-c2nc3ccccn3c2/C=N/Nc2nc(-c3ccc(Br)cc3)cs2)cc1,114%,114%,103%,107%,100%,96.5%,102%,112%,103%,113%
COc1ccc(-c2csc(N/N=C/c3c(-c4ccc(S(C)(=O)=O)cc4)nc4ccccn34)n2)cc1,115%,110%,106%,106%,105%,96.5%,102%,126%,107%,114%
CSCCC(C(=O)O)N1C(=O)/C(=C/c2ccc(O)c(O)c2)SC1=S (stereo not given),105%,93.6%,97.9%,93.4%,99.2%,99.9%,93.7%,103%,99.5%,133%
CCC/C=C/C=C/C(=O)N[C@@H](Cc1cc(F)cc(F)c1)C(=O)N[C@@H]1C(=O)N2CCC[C@H]2C(=O)N2CCCC[C@H]2C(=O)N[C@@H](C)C(=O)N2C[C@H](C)C[C@H]2C(=O)O[C@H]1C,9.05% (active),28.5%,25.8%,26.8%,14.5%,10.5%,13.6%,-25.3% (active),29%,-12.9% (active)
CNC(=O)c1cc(-c2ccc(NC(=O)Nc3ccc(N4CCN(C)CC4)c(C(F)(F)F)c3)cc2)nc2cccnc12,-89.3% (active),-83.1% (active),-79.4% (active),-94.2% (active),-90.6% (active),-96.6% (active),-83.8% (active),-92.5% (active),-92.2% (active),-80.7% (active)
Clc1ccc(-c2cn3cc(Cc4ccc(Cl)c(Cl)c4)sc3n2)cc1,90.5%,70.7%,88.9%,93.7%,81.6%,38.2%,18.2%,53.1%,71%,113%
O=C(CSc1nnc(-c2ccc3nc(-c4ccc(Cl)cc4)[nH]c3c2)o1)Nc1ccc(C(=O)/C=C/c2ccc(Cl)cc2)cc1,100%,90.9%,99.5%,82.2%,87.7%,93.7%,83.2%,-24.2% (active),106%,111%
CC(C)(C)OC(=O)N1C(=O)c2c(c3c4ccccc4[nH]c3c3ccc4ccccc4c23)C1=O,51.6%,79.5%,97.2%,58.8%,42.8%,60.4%,60.3%,57.5%,63.2%,42.7%
Cc1cc(=O)oc2cc(OCCCOc3ccc(/C=C/C(=O)Nc4ccc(Cl)cc4)cc3)ccc12,98.1%,73.3%,89.6%,56.4%,67.7%,55.9%,75.7%,40.8%,75.8%,80.4%
Cn1cc(-c2cc(N)n3nc(-c4cn(C)c5ccc(Br)cc45)cc3n2)c2cc(Br)ccc21,4.96% (active),82.2%,104%,-37.9% (active),71.9%,108%,92.1%,6.31% (active),97.2%,120%
CCN1CCN(/C(=N\c2sc(-c3ccccc3)nc2-c2ccccc2)c2ccccc2)CC1,32.6%,89.1%,84.8%,67.4%,65.8%,93.4%,55.3%,80.1%,80.6%,102%
Cc1c(Nc2nnc(SCC(=O)Nc3sc4c(c3C#N)CCCC4)s2)c(=O)n(-c2ccccc2)n1C,117%,127%,100%,102%,101%,102%,92.9%,88.7%,107%,106%
O=C(c1ccc(O)cc1)C1[C@H](c2ccc(Cl)cc2)[C@@H](c2ccccc2)NC12C(=O)Nc1ccc(Cl)cc12 (stereo not given in full),4.23% (active),46.2%,63%,29.6%,24.6%,67.3%,53.6%,26.8%,76.2%,57%
COc1cc2nc(-c3ccc(Cl)cc3)cc(OCCCNCC3CCCO3)c2cc1OC (stereo not given),16.1%,60.4%,82.5%,61.4%,52.2%,50.1%,-56.2% (active),-47.8% (active),8.95% (active),124%
N[C@@H](Cc1cn(-c2c3ccccc3nc3ccccc23)nn1)C(=O)O,107%,96.7%,93.2%,103%,99.2%,101%,93.5%,106%,100%,130%
O=C1C2=C(C(=O)c3c(O)cccc31)C(c1ccco1)c1sc(=O)[nH]c1S2 (stereo not given),12.5%,32.4%,13.6%,11.5%,8.77% (active),-93.4% (active),-74.9% (active),-2.86% (active),-28.8% (active),-7.37% (active)
Cc1[nH]nc2ncc(C#Cc3cncc(C(=O)Nc4ccc(CN5CCN(C)CC5)c(C(F)(F)F)c4)c3)cc12,9.72% (active),-6.21% (active),50.5%,40.5%,48.8%,40.2%,-15.8% (active),-23.4% (active),-11.4% (active),-44.6% (active)
N#Cc1c(-c2ccc(F)cc2)nc2c(C#N)c(Nc3ccccc3)nn2c1N,102%,101%,96.3%,104%,96.7%,99.2%,99.8%,99.8%,102%,105%
